Shown are actives, neighbours in structure and some others; about 1.9% of the full set was active somewhere.
TDP-43 yeast inh: inhibitors of TDP-43 toxicity in yeast; TDP-43 expressing yeast growth rescue, BacTiter-Glo, 24 h; Potency, µM (top dose mostly 46.1 µM), inactives show at the highest dose growth rescue (activation), most hits filed as activators; 410,000 compounds, 1.8% hits; further: potency means the concentration at half of the fitted maximal effect; % of control where 0% means no effect; nearly all actives have a fitted effect of over 50% in size
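Luminescence from BacTiter-Glo reports growth of TDP-43-expressing yeast after 24 hr at 30 deg C with compound. Cells were raffinose-pregrown to mid-log, then seeded in galactose medium at OD600=0.02.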
PTHR1 ag: PTHR1 (human) receptor agonism; HEK293 GP2 PTHR1 cells, GloSensor cAMP luminescence, 1 h; Potency, µM (series often up to 115 µM), for the others: at the highest dose activation, hits mostly activators; Q03431; 410,000 compounds, 0.075% hits; further: potency means the concentration at half of the fitted maximal effect; nearly all actives have a fitted effect of over 55% in size
Target sequence (Q03431 whole entry, looked up): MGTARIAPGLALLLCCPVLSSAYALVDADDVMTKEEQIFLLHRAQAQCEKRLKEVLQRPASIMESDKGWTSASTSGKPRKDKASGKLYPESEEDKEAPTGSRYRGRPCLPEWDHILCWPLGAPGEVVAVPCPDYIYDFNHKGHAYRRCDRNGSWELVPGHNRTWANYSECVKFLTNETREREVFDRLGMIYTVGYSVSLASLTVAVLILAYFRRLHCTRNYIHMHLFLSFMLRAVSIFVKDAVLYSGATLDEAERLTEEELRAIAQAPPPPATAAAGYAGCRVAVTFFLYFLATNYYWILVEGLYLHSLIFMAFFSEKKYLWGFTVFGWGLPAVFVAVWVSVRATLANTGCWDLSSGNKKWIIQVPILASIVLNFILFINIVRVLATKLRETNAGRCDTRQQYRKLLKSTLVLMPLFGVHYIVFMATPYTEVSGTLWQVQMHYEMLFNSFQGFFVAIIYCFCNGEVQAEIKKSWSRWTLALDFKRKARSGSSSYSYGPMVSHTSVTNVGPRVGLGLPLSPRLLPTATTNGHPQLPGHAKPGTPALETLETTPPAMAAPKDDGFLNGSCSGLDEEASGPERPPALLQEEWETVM
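HEK-293-derived GP2 cells expressing PTHR1 and a GloSensor cAMP reporter, 3,000/well, plated overnight, given luciferin plus IBMX (each 0.5 mM as added) for 1 h at 37 °C, then compound for 1 h at 37 °C. Luminescence was read after 15 min at room temperature.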
LDHA block: LDHA (human) enzyme inhibition; 480,000 compounds, 0.15% hits; purified LDHA, NADH/diaphorase-resazurin fluorescence; active compounds read low; AID 1347041; activity change, % (values are at about 110 or 230 µM); in the data active means activity change below about -30%; inconclusive means mostly about -25% to -30%;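 further: plate controls were DMSO wells for no effect and wells without enzyme for full effect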
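LDH5 2 nM; NADH 0.06 mM, pyruvate 0.2 mM; 200 mM Tris pH 7.4, EDTA, Tween-20; 5 min RT. Detection: diaphorase 0.133 mg/mL + resazurin 37 µM, fluorescence ex540/em590 at 0 and 20 min; normalized to enzyme-free and DMSO wells.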
Abeta rescue: compounds reversing amyloid beta toxicity in yeast; AID 1347071; yeast expressing A-beta42, growth rescue, OD600, 48 h; response scale: 0% DMSO, 100% iron-clioquinol control; 410,000 compounds, 0.063% hits; Potency, µM (titrated, usually from 46.1 µM), usual class: activators; further: potency means the concentration at half of the fitted maximal effect; nearly all actives have a fitted effect of over 55% in size
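Growth rescue measured by 600 nm absorbance after 48 h yeast culture at 30 C with compound. Values normalized between DMSO and an equimolar ferric chloride plus clioquinol control.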
FUS yeast rescue: rescues growth of FUS-expressing yeast. Potency, µM (highest dose often 76.6 µM), hits mostly activators. AID 1347120. S. cerevisiae FUS-expressing, growth rescue, OD600, 24 h. 390,000 compounds, 0.24% hits;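 further: potency means the concentration at half of the fitted maximal effect; plate controls were DMSO vehicle for no effect and reference control for full effect; nearly all actives have a fitted effect of over 55% in size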
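Absorbance at 600 nm, taken 24hr after compound addition, measured rescue of FUS-yeast growth at 30C. Induction used 2% galactose with seeding at OD 0.005. Controls: CP55940 from 92uM final, DMSO only.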
aSyn yeast inh: inhibitors of alpha-synuclein toxicity in yeast; Potency, µM (highest dose often 46.1 µM), inactives show at the top dose growth rescue (activation), actives largely listed as activators; Yeast expressing alpha-synuclein, growth rescue, BacTiter-Glo, 24 h; 370,000 compounds, 0.14% hits; further: potency means the concentration at half of the fitted maximal effect; % of control where 0% means no effect; nearly all actives have a fitted effect of over 65% in size
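Readout is rescue of growth in alpha-synuclein-expressing yeast, so inhibitors of toxicity appear as activators. Growth after 24 hr at 30 deg C in galactose medium is quantified by luminescence.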
Active calls of the source: *; [ ] = remark or other dose. Unless noted, the call rests on the fitted dose curve; in most records, active means well fitted curve in the direction sought with a large enough effect; inconclusive means small, poorly fitted or top-dose-only effect, or another doubt; inactive means no such curve, though single readings can be large; an effect the other way counts as inactive or inconclusive.

How did Cc1cc(N/N=C/c2cccc(Cl)c2)nc(-n2nc(C)cc2C)n1 do in these assays?
TDP-43 yeast inh: 14µM*; PTHR1 ag: inactive; LDHA block: -2; Abeta rescue: inactive; FUS yeast rescue: inactive; aSyn yeast inh: 12%

What do the screens show for `CC(=O)c1ccc(NC(=O)c2ccc3nc(C)sc3c2)cc1`?
TDP-43 yeast inh: 14%; PTHR1 ag: -46%; LDHA block: 2; Abeta rescue: inactive; FUS yeast rescue: inactive; aSyn yeast inh: -8%

Results for CN(C)C(=O)c1ccc(Br)cc1F ?
LDHA block: 0

What do the screens show for `COc1cc2ccccc2cc1C(=O)N1CCN(c2ccccc2O)CC1`?
TDP-43 yeast inh: 13µM*; PTHR1 ag: -19%; LDHA block: 4; Abeta rescue: inactive; FUS yeast rescue: inconclusive; aSyn yeast inh: 1%

Results for CCCCCCCCCCCCCCCC[n+]1ccc(C(N)=O)cc1 ?
TDP-43 yeast inh: -36%; PTHR1 ag: inactive; LDHA block: inconclusive; Abeta rescue: inactive; FUS yeast rescue: 32µM*; aSyn yeast inh: -73%

How did Cc1cc(Cl)cc(C)c1OCCCCCn1ccnc1 do in these assays?
TDP-43 yeast inh: -25%; PTHR1 ag: -40%; LDHA block: 0; Abeta rescue: inactive; FUS yeast rescue: inactive; aSyn yeast inh: -1%

What do the screens show for `COc1ccc(C2CC(c3ccc(Cl)cc3)=NN2C(C)=O)cc1` (stereo not given)?
TDP-43 yeast inh: 13µM*; PTHR1 ag: -34%; LDHA block: -4; Abeta rescue: inactive; FUS yeast rescue: inactive; aSyn yeast inh: inconclusive

Results for COC(=O)[C@]12C[C@H](CC(=O)NCc3cccs3)C(=O)N(Cc3cccc4ccccc34)C1=C[C@H](C(C)(C)C)O[C@@H]2C ?
FUS yeast rescue: 10µM*

What do the screens show for `Cc1c(C(=O)C(=O)Nc2ccc(C(C)C)cc2)c2ccccc2n1C`?
LDHA block: 3

Results for CCCCCc1cc(O)c2c(C)cc(=O)oc2c1 ?
TDP-43 yeast inh: 3.2µM*; PTHR1 ag: -28%; LDHA block: 0; Abeta rescue: inactive; FUS yeast rescue: inactive; aSyn yeast inh: -9%

How did CCOc1ccc(CCNC(=O)CCSCc2cccc(Cl)c2)cc1OCC do in these assays?
TDP-43 yeast inh: 22µM*; PTHR1 ag: -22%; LDHA block: -1; Abeta rescue: inactive; FUS yeast rescue: inactive

What do the screens show for `Cc1ccccc1S(=O)(=O)Nc1nc2ccccc2nc1Cl`?
TDP-43 yeast inh: 10µM*; PTHR1 ag: inactive; LDHA block: -8; Abeta rescue: inactive; FUS yeast rescue: inactive; aSyn yeast inh: -10%

What do the screens show for `CCCCc1nn2cc(-c3ccc(C)c(C)c3)nc2s1`?
LDHA block: -3

Results for C[C@@H]1CN([C@H](C)CO)C(=O)CCCn2nncc2CO[C@H]1CN(C)C ?
TDP-43 yeast inh: 0%; PTHR1 ag: -20%; LDHA block: -33*; Abeta rescue: inactive; FUS yeast rescue: inactive; aSyn yeast inh: 4%

How did Cc1cc(C)n(CC(=O)Nc2cccc(C(F)(F)F)c2)n1 do in these assays?
TDP-43 yeast inh: 8%; PTHR1 ag: inactive; LDHA block: 0; Abeta rescue: inactive; FUS yeast rescue: inactive; aSyn yeast inh: 0%

Results for O=[N+]([O-])c1cccc(-c2cc(-c3cc(Br)ccc3O)[nH]n2)c1 ?
TDP-43 yeast inh: 13µM*; PTHR1 ag: -21%; LDHA block: -13; Abeta rescue: inactive; FUS yeast rescue: inactive; aSyn yeast inh: -7%

What do the screens show for `CCN(CC)S(=O)(=O)c1ccc(-c2nc(C#N)c(NCC(C)C)o2)cc1`?
LDHA block: 0

How did Cc1ccccc1NC(=O)c1sc2c(c1C)C(c1cccs1)CC(=O)N2 (stereo not given) do in these assays?
LDHA block: 2

What do the screens show for `COc1ccc(C2=CC(=O)CC(c3ccc(F)cc3)C2)cn1` (stereo not given)?
TDP-43 yeast inh: 18µM*; PTHR1 ag: inactive; LDHA block: 0; Abeta rescue: inactive; FUS yeast rescue: inactive; aSyn yeast inh: 6%

What do the screens show for `COc1cc(C(=O)NCc2nnnn2-c2ccc(C)c(C)c2)cc(OC)c1OC`?
TDP-43 yeast inh: 9%; PTHR1 ag: -16%; LDHA block: -4; Abeta rescue: inactive; FUS yeast rescue: inactive

What do the screens show for `CCOc1ccccc1NC(=O)C1CCCC1`?
TDP-43 yeast inh: 0%; PTHR1 ag: -4%; LDHA block: 2; Abeta rescue: inactive; FUS yeast rescue: inactive; aSyn yeast inh: 0%

What do the screens show for `Cc1cc(C)c2c(c1)/C(=C/C(=O)c1ccc(Br)s1)C(=O)N2`?
TDP-43 yeast inh: 18µM*; PTHR1 ag: inactive; LDHA block: -5; Abeta rescue: inactive; FUS yeast rescue: inconclusive; aSyn yeast inh: -7%

Results for CCn1c(/C=C/N(C(C)=O)c2ccccc2)[n+](CC)c2ccc(Cl)cc21 ?
TDP-43 yeast inh: 1%; PTHR1 ag: -10%; LDHA block: -21; Abeta rescue: inactive; aSyn yeast inh: 3%

Results for COc1ccc(Cc2c(-c3cccc(Cl)c3)nc3ccc(Cl)cn23)c(C)c1 ?
TDP-43 yeast inh: 35µM*; PTHR1 ag: -14%; LDHA block: -7; Abeta rescue: inactive; FUS yeast rescue: inactive; aSyn yeast inh: 8%

What do the screens show for `Cc1noc(C)c1C(=O)OC(C)C(=O)NC1CCCC1` (stereo not given)?
LDHA block: 14

What do the screens show for `COC(=O)[C@@]1(Cc2ccc(F)cc2)[C@H]2c3cc(C(=O)N4CCCC4)n(Cc4ccccc4)c3C[C@H]2CN1C(=O)c1ccccc1`?
TDP-43 yeast inh: 0%; PTHR1 ag: -24%; LDHA block: -5; Abeta rescue: inactive; FUS yeast rescue: inconclusive; aSyn yeast inh: 19%

What do the screens show for `CC(C(=O)NCCS(=O)(=O)c1ccc(Br)cc1)S(=O)(=O)c1ccc(Cl)cc1` (stereo not given)?
TDP-43 yeast inh: -25%; PTHR1 ag: -19%; LDHA block: -35*; Abeta rescue: inactive; FUS yeast rescue: inactive; aSyn yeast inh: 0%

How did CCCNc1nc(-c2ccc(S(=O)(=O)N3CCCCCC3)cc2)cs1 do in these assays?
LDHA block: -1

How did CCCc1c(C(=O)OCC)sc(N)c1C#N do in these assays?
TDP-43 yeast inh: -12%; PTHR1 ag: -73%; LDHA block: -8; Abeta rescue: inactive; FUS yeast rescue: inactive; aSyn yeast inh: 1%

Screening results deposited in PubChem BioAssay by National Center for Advancing Translational Sciences (NCATS).
